{"source": "PubChem BioAssay AID1456", "about": "(Vanderbilt High Throughput Screening Facility, 2008)", "note": "Out of some 190,000 compounds screened, about 4,100 (2.2%) were called active.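 Rule for the calls: active = thallium flux slope and its plate-corrected score both differing from the plate sample mean at a set confidence after two filtering rounds, in either direction; inactive = the rest.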 The list comes from a sample in which actives are over-represented; it also holds similar structures and randomly drawn compounds.", "data": [{"biological_target": "Solute carrier family 12 member 5 (Homo sapiens) (UniProt Q9H2X9)", "sequence (Q9H2X9 whole entry, looked up)": "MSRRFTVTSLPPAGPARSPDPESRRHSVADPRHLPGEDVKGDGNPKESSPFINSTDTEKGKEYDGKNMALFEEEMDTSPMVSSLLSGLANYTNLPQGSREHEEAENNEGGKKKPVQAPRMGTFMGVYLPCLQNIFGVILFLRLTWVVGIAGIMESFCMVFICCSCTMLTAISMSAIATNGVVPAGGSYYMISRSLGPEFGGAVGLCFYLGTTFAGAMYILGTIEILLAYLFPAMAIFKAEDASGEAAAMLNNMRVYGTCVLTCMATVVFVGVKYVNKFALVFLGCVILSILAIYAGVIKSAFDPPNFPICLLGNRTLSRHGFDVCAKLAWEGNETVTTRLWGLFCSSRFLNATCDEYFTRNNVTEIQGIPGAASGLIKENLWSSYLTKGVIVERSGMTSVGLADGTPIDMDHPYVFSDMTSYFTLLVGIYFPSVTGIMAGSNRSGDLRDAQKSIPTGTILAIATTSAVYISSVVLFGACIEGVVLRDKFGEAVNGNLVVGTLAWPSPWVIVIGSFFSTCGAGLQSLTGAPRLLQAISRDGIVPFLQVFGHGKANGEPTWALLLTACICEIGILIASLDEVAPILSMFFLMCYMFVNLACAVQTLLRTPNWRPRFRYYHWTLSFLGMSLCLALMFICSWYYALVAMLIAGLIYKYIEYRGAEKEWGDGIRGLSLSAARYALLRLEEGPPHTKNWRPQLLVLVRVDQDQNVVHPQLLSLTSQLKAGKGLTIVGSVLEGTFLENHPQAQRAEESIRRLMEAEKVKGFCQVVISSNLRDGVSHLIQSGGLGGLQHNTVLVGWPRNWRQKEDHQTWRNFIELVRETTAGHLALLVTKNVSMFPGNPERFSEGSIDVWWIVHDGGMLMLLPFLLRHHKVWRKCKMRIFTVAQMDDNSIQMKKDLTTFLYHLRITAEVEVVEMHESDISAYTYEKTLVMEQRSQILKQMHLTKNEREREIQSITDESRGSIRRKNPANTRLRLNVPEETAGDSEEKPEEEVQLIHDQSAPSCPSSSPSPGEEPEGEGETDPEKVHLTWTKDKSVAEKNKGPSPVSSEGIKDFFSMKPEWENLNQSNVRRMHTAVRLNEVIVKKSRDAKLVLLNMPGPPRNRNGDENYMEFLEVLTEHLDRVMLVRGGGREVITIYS", "assay": "KCC2 cotransporter modulators, thallium flux, primary screen, cell-based, HEK293 KCC2, FluoZin-2 fluorescence, MLSMR (AID 1456);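 note: slope of fluorescence scaled to starting intensity during 10 to 20 s after thallium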", "conditions": "KCC2 cells, thallium flux FluoZin-2 fluorescence; at 10 µM", "values": [{"smiles": "CS(=O)(=O)c1ccc(Cl)c(NC(=O)Nc2ccccc2)c1", "B-score of Tl+ flux slope (higher = more flux/activation; lower = inhibition)": "-0.0556 (inactive)"}, {"smiles": "CCOC(=O)C1=NN(c2ccc(Cl)cc2)/C(=C/C2=NCCc3cc(OC)c(OC)cc32)S1", "B-score of Tl+ flux slope (higher = more flux/activation; lower = inhibition)": "1.05 (inactive)"}, {"smiles": "COC(=O)c1ccc(S(=O)(=O)N(CCO)Cc2ccccc2)n1C", "B-score of Tl+ flux slope (higher = more flux/activation; lower = inhibition)": "0.0796 (inactive)"}, {"smiles": "O=C(Nc1nc(-c2ccncc2)cs1)C1COc2ccccc2O1", "note": "(configuration not stated)", "B-score of Tl+ flux slope (higher = more flux/activation; lower = inhibition)": "-0.139 (inactive)"}, {"smiles": "COc1ccc(CNC(=O)CCn2cccc2)cc1", "B-score of Tl+ flux slope (higher = more flux/activation; lower = inhibition)": "7.58 (active)"}, {"smiles": "Cc1ccccc1NC(=S)Nc1cccc([N+](=O)[O-])c1", "B-score of Tl+ flux slope (higher = more flux/activation; lower = inhibition)": "0.705 (inactive)"}, {"smiles": "CN(Cc1nc(-c2cnccn2)no1)Cc1n[nH]c2c1CCCCC2", "B-score of Tl+ flux slope (higher = more flux/activation; lower = inhibition)": "-2.53 (inactive)"}, {"smiles": "COC(=O)[C@H](C)[C@H]1C[C@]1(C)[C@H](NC(=O)OCc1ccccc1)c1ccccc1", "B-score of Tl+ flux slope (higher = more flux/activation; lower = inhibition)": "2.81 (inactive)"}, {"smiles": "C=CCC1(C#N)C(=S)NC(C)=C(C(=O)OCC)C1c1ccccc1", "note": "(configuration not stated)", "B-score of Tl+ flux slope (higher = more flux/activation; lower = inhibition)": "-0.00243 (inactive)"}, {"smiles": "COc1ccc(C(=O)NC(=S)NNC(=O)c2c(-c3ccccc3)noc2C)cc1", "B-score of Tl+ flux slope (higher = more flux/activation; lower = inhibition)": "11.1 (active)"}, {"smiles": "C/C(=N/NC(=O)c1cc(Cl)ccc1O)C12CC3CC(CC(C3)C1)C2", "B-score of Tl+ flux slope (higher = more flux/activation; lower = inhibition)": "4.51 (active)"}, {"smiles": "COc1ccc(Cl)cc1CSc1ncn[nH]1", "B-score of Tl+ flux slope (higher = more flux/activation; lower = inhibition)": "-1.03 (inactive)"}, {"smiles": "COc1ccc(C(=O)NNC(=S)NC(=O)c2ccccc2[N+](=O)[O-])cc1", "B-score of Tl+ flux slope (higher = more flux/activation; lower = inhibition)": "1.61 (inactive)"}, {"smiles": "COC(=O)c1sc(NC(=O)c2ccc(OC)cc2OC)nc1C", "B-score of Tl+ flux slope (higher = more flux/activation; lower = inhibition)": "-0.264 (inactive)"}, {"smiles": "CCOC(=O)c1c(NC(=S)NC)sc2c1CCCC2", "B-score of Tl+ flux slope (higher = more flux/activation; lower = inhibition)": "118 (active)"}, {"smiles": "Cc1ccccc1NC(=O)c1ccccc1", "B-score of Tl+ flux slope (higher = more flux/activation; lower = inhibition)": "0.272 (inactive)"}, {"smiles": "COc1cc(OC)cc(/C(N)=N/O)c1", "B-score of Tl+ flux slope (higher = more flux/activation; lower = inhibition)": "-0.654 (inactive)"}, {"smiles": "O=C(COc1ccccc1)N1CCN=C1SCc1cccc(F)c1", "B-score of Tl+ flux slope (higher = more flux/activation; lower = inhibition)": "0.197 (inactive)"}, {"smiles": "Cc1[nH]n(-c2ccccc2)c(=O)c1N=Nc1ccccc1C(=O)N1CCCCC1", "B-score of Tl+ flux slope (higher = more flux/activation; lower = inhibition)": "5.68 (active)"}, {"smiles": "COc1ccc(-c2csc(NC3OC(=O)c4ccccc43)n2)cc1", "note": "(configuration not stated)", "B-score of Tl+ flux slope (higher = more flux/activation; lower = inhibition)": "0.605 (inactive)"}, {"smiles": "COc1ccccc1N1CCN(C(=O)CSc2ncnc3c2cnn3-c2ccc(C)c(C)c2)CC1", "B-score of Tl+ flux slope (higher = more flux/activation; lower = inhibition)": "5.99 (active)"}, {"smiles": "Cc1ccc(OCC(=O)N2CCN(C(=O)c3cccnc3)CC2)cc1", "B-score of Tl+ flux slope (higher = more flux/activation; lower = inhibition)": "2.71 (active)"}, {"smiles": "O=C(Nc1ccc(Cl)cc1)Nc1ccc(C(=O)N2CCOCC2)cc1", "B-score of Tl+ flux slope (higher = more flux/activation; lower = inhibition)": "0.868 (inactive)"}, {"smiles": "CCCCCC(=O)NC(=S)NNC(=O)c1ccc([N+](=O)[O-])cc1", "B-score of Tl+ flux slope (higher = more flux/activation; lower = inhibition)": "11.7 (active)"}, {"smiles": "O=C(Cn1cnc2c(nnn2Cc2ccc(F)cc2)c1=O)NCc1ccc2c(c1)OCO2", "B-score of Tl+ flux slope (higher = more flux/activation; lower = inhibition)": "-2.61 (active)"}, {"smiles": "CSC1=NCCN1C(=O)Cc1cccc2ccccc12", "B-score of Tl+ flux slope (higher = more flux/activation; lower = inhibition)": "0.183 (inactive)"}, {"smiles": "Nc1ccc(N=Nc2ccccc2Cl)c(N)n1", "B-score of Tl+ flux slope (higher = more flux/activation; lower = inhibition)": "-0.811 (inactive)"}, {"smiles": "CC1CC(C)(C)n2c(O)c(N=NC(N)=S)c3cccc1c32", "note": "(configuration not stated)", "B-score of Tl+ flux slope (higher = more flux/activation; lower = inhibition)": "24.8 (active)"}, {"smiles": "Cn1c(SCC(=O)N2CCOCC2)nnc1-c1ccc2ncccc2c1", "B-score of Tl+ flux slope (higher = more flux/activation; lower = inhibition)": "-0.0283 (inactive)"}, {"smiles": "O=S(=O)(c1ccc(Cl)cc1)N1CCCN(c2ccc(C(F)(F)F)cn2)CC1", "B-score of Tl+ flux slope (higher = more flux/activation; lower = inhibition)": "-0.0306 (inactive)"}, {"smiles": "COc1ccc2c(CN3CCN(S(=O)(=O)c4cccs4)CC3)cc(=O)oc2c1", "B-score of Tl+ flux slope (higher = more flux/activation; lower = inhibition)": "-3.36 (inactive)"}, {"smiles": "O=S(=O)(NCc1ccco1)c1cnc(Cl)c(Cl)c1", "B-score of Tl+ flux slope (higher = more flux/activation; lower = inhibition)": "-2.3 (inactive)"}, {"smiles": "CCCc1cc(-c2n[nH]c(=S)n2CC)c2ccccc2n1", "B-score of Tl+ flux slope (higher = more flux/activation; lower = inhibition)": "-0.942 (inactive)"}, {"smiles": "COc1ccccc1NC(=O)c1cc(Cl)nc2ccccc12", "B-score of Tl+ flux slope (higher = more flux/activation; lower = inhibition)": "0.201 (inactive)"}, {"smiles": "Cc1ccc2c(c1)c1ncn(Cc3ccc(F)cc3)c(=O)c1n2C", "B-score of Tl+ flux slope (higher = more flux/activation; lower = inhibition)": "-2.08 (inactive)"}, {"smiles": "COc1ccc(NC(=S)Nc2ccccc2Cl)cn1", "B-score of Tl+ flux slope (higher = more flux/activation; lower = inhibition)": "0.811 (inactive)"}, {"smiles": "O=C(CCSc1ccccc1)N1CCN(c2ccccc2F)CC1", "B-score of Tl+ flux slope (higher = more flux/activation; lower = inhibition)": "-1.46 (inactive)"}, {"smiles": "S=c1[nH]nc(-c2ccncc2)n1/N=C/c1ccccc1Cl", "B-score of Tl+ flux slope (higher = more flux/activation; lower = inhibition)": "1.47 (inactive)"}, {"smiles": "O=C(Nc1nnc(Cc2ccc(Cl)cc2)s1)c1ccncc1", "B-score of Tl+ flux slope (higher = more flux/activation; lower = inhibition)": "-2.1 (inactive)"}, {"smiles": "COC(=O)c1cccc(NS(C)(=O)=O)c1", "B-score of Tl+ flux slope (higher = more flux/activation; lower = inhibition)": "0.136 (inactive)"}, {"smiles": "CN(C)c1nc(=Nc2cccc(Cl)c2)ss1", "B-score of Tl+ flux slope (higher = more flux/activation; lower = inhibition)": "87 (active)"}, {"smiles": "Oc1ccc(-c2nnc(Nc3ccccc3)c3ccccc23)cc1", "B-score of Tl+ flux slope (higher = more flux/activation; lower = inhibition)": "-3.93 (inactive)"}, {"smiles": "Fc1cc(F)c2nc(N3CCOCC3)sc2c1", "B-score of Tl+ flux slope (higher = more flux/activation; lower = inhibition)": "-0.123 (inactive)"}, {"smiles": "Nc1nnnn1CC(=O)N/N=C/c1ccc(-c2cccc(Cl)c2)o1", "B-score of Tl+ flux slope (higher = more flux/activation; lower = inhibition)": "-0.38 (inactive)"}, {"smiles": "O=S(=O)(c1ccc(F)cc1)N1CCN(C(=S)NCc2ccco2)CC1", "B-score of Tl+ flux slope (higher = more flux/activation; lower = inhibition)": "-3.94 (active)"}, {"smiles": "CCCCn1c(=O)c(C(C)=O)c(O)c2ccccc21", "B-score of Tl+ flux slope (higher = more flux/activation; lower = inhibition)": "-0.478 (inactive)"}, {"smiles": "Cn1cc(S(=O)(=O)NC(c2ccccc2)c2ccccc2)c(=O)n(C)c1=O", "B-score of Tl+ flux slope (higher = more flux/activation; lower = inhibition)": "1.52 (inactive)"}, {"smiles": "Cc1cc(C(=O)OCC(=O)Nc2nccs2)c2ccccc2n1", "B-score of Tl+ flux slope (higher = more flux/activation; lower = inhibition)": "-0.12 (inactive)"}, {"smiles": "O=C(CSc1cccc2cccnc12)N/N=C/c1cccnc1", "B-score of Tl+ flux slope (higher = more flux/activation; lower = inhibition)": "30.2 (active)"}, {"smiles": "CCNC(=S)N1CCN(CCN=CC2=C(O)CC(C)(C)CC2=O)CC1", "B-score of Tl+ flux slope (higher = more flux/activation; lower = inhibition)": "-0.763 (inactive)"}, {"smiles": "O=C(c1ccncc1)N1CCN(c2ccc3ccccc3n2)CC1", "B-score of Tl+ flux slope (higher = more flux/activation; lower = inhibition)": "-0.588 (inactive)"}, {"smiles": "COC(=O)N(NC(=O)C(O)(C(C)C)C(C)C)c1ccccc1", "B-score of Tl+ flux slope (higher = more flux/activation; lower = inhibition)": "-1.84 (inactive)"}, {"smiles": "CCn1c(SCC(=O)N/N=C/c2ccncc2)nc2ccccc21", "B-score of Tl+ flux slope (higher = more flux/activation; lower = inhibition)": "-0.7 (inactive)"}, {"smiles": "CC(C)=NN1C(=O)c2ccccc2NC1(C)C", "B-score of Tl+ flux slope (higher = more flux/activation; lower = inhibition)": "0.347 (inactive)"}, {"smiles": "Cc1ccc(N2C(=O)C(CC(=O)Nc3cccc(F)c3)N(CCc3ccncc3)C2=O)cc1", "note": "(configuration not stated)", "B-score of Tl+ flux slope (higher = more flux/activation; lower = inhibition)": "1.48 (inactive)"}, {"smiles": "O=C(NCc1cccnc1)Nc1ccccc1F", "B-score of Tl+ flux slope (higher = more flux/activation; lower = inhibition)": "0.189 (inactive)"}, {"smiles": "COc1ccccc1OCc1nc2ccccc2s1", "B-score of Tl+ flux slope (higher = more flux/activation; lower = inhibition)": "-1.36 (inactive)"}, {"smiles": "CCOc1ccc(NC(=O)CN(C)CC(=O)NC(C)c2ccccc2)cc1OCC", "note": "(configuration not stated)", "B-score of Tl+ flux slope (higher = more flux/activation; lower = inhibition)": "-0.692 (inactive)"}, {"smiles": "CN(CC(O)COc1ccc(S(=O)(=O)N2CCOCC2)cc1Cl)C1CCCCC1", "note": "(configuration not stated)", "B-score of Tl+ flux slope (higher = more flux/activation; lower = inhibition)": "0.0176 (inactive)"}, {"smiles": "S=C(Nc1ccc(Br)cc1Cl)NC1CCN(Cc2ccccc2)CC1", "B-score of Tl+ flux slope (higher = more flux/activation; lower = inhibition)": "-1.46 (inactive)"}, {"smiles": "c1ccc2[nH]c(-c3nc4ccccc4[nH]3)nc2c1", "B-score of Tl+ flux slope (higher = more flux/activation; lower = inhibition)": "0.179 (inactive)"}, {"smiles": "CCOC(=O)N1CCN(CC(=O)Nc2cc(C)nn2-c2nc3ccccc3s2)CC1", "B-score of Tl+ flux slope (higher = more flux/activation; lower = inhibition)": "-0.634 (inactive)"}]}]}
